About 1,300 (0.68%) of roughly 190,000 compounds were called active. Cut-off read from the data, not from the text of the source: active = inhibition above about 50%; inactive = the rest. The full list was thinned out, with actives kept by preference.
Each molecule was assayed against Mannose-6-phosphate isomerase (Homo sapiens) (UniProt P34949) (assay: MPI inhibition at elevated mannose 6-phosphate – biochemical, fluorescence intensity, high mannose 6-phosphate, primary screen (AID 1220)). Details: recombinant PMI enzyme, coupled fluorescence intensity; at 20 µM; hits give high values.
Mannose-6-phosphate isomerase (Homo sapiens), sequence (P34949 whole entry, looked up): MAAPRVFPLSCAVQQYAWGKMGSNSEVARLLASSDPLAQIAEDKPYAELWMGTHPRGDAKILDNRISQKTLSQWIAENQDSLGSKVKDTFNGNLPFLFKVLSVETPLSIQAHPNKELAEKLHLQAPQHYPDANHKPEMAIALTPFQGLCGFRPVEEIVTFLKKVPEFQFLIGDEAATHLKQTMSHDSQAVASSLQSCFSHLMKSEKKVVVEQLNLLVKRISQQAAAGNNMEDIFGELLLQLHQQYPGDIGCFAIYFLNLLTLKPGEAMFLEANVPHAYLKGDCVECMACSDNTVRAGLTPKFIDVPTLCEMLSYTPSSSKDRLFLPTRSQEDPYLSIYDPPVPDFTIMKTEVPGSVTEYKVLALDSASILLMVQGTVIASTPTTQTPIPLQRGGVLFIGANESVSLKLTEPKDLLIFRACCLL
In the case of `Cc1c(Cl)c([N+](=O)[O-])nn1CC(=O)Nc1ccc2c(c1)OCO2`, the inhibition is reported as -4.5% (inactive).
`CCOC(=O)COc1ccccc1/C=C\[N+](=O)[O-]` was tested, and the inhibition was 0.8% (inactive).
For `CN1CCN(Cc2c(O)ccc3cc(Br)ccc23)CC1`, the inhibition was 64.6% (active).
In the case of `COc1ccc(C2=Nc3cccc4cccc(c34)N2)cc1`, the inhibition is reported as 53.1% (active).
`CCc1ccc(S(=O)(=O)/N=C2/C=C(Sc3ncn[nH]3)C(=O)c3ccccc32)cc1` was tested, and the inhibition was 90.6% (active).
With `Cc1ccc(S(=O)(=O)N(C)C)cc1NC(=O)COC(=O)c1n[nH]c(=O)c2ccccc12` the inhibition was -8% (inactive).
`CN(C)/C=C/C(=O)c1cnc(-c2ccc(Cl)cc2)s1` was tested, and the inhibition was 0.9% (inactive).
`Cc1ccc(NC(=O)CSc2nc(N)c(-c3ccccc3)c(=O)[nH]2)cc1Cl` was tested, and the inhibition was -0.7% (inactive).
`CCn1c(C(C)NC(=O)Cc2ccccc2)nc2ccccc21` (stereo unspecified) was tested, and the inhibition was -0.2% (inactive).
In the case of `CCOC(=O)c1cc(CC)sc1/N=C/C1=C(O)CCCC1=O`, the inhibition is reported as 14.3% (inactive).
For `CCNc1nc2[nH]c(=O)c3c(c2s1)OC(N)=C(C#N)C3c1ccc(C)cc1` (stereo unspecified), the inhibition was 62.6% (active).
With `CCOc1cc(NC(=S)NCC2CCCO2)c(OCC)cc1NC(=O)c1cccc(C)c1` (stereo unspecified) the inhibition was 17% (inactive).
For `COCc1ccc(O)c2ncccc12`, the inhibition was 22.6% (inactive).
With `CC(C)OCCCNc1ncc2c(n1)CC(c1cccs1)CC2=O` (stereo unspecified) the inhibition was 61.9% (active).
`Cc1ccccc1/C=N\NC(=O)c1ccccc1-n1cccc1` was tested, and the inhibition was 15.6% (inactive).
`CCCC(=O)Nc1nnc(C2CCCO2)s1` (stereo unspecified) was tested, and the inhibition was 17.6% (inactive).
`Cc1ccnc(NC(=O)C(C)n2cc([N+](=O)[O-])cn2)c1` (stereo unspecified) was tested, and the inhibition was -10.1% (inactive).
With `c1cncc(-c2nn[nH]n2)c1` the inhibition was -12.1% (inactive).
For `COc1ccccc1-c1nc2ccccc2nc1-c1ccccc1`, the inhibition was 12.5% (inactive).
With `CCOC(=O)C1(C)C=C(Nc2ccc(OC)cc2)C(=O)N1c1ccc(OC)cc1` (stereo unspecified) the inhibition was 18% (inactive).
With `Cc1ccc(S(=O)(=O)N2CCCCC2)cc1NC(=O)COC(=O)C1CC2C=CC1C2` (stereo unspecified) the inhibition was 11% (inactive).
In the case of `Cc1c(Br)c([N+](=O)[O-])nn1CC(=O)NCCc1c[nH]c2ccccc12`, the inhibition is reported as 6.1% (inactive).
`O=C(NCCn1ccc2ccccc21)C1CCCCC1` was tested, and the inhibition was 1.5% (inactive).
For `CN(C)S(=O)(=O)c1ccc(NC(=S)NC(=O)Cc2ccccc2)cc1`, the inhibition was -3.1% (inactive).
For `CCN(C(=O)COc1cccc2cccnc12)C1CCS(=O)(=O)C1` (stereo unspecified), the inhibition was 63.2% (active).
With `Cc1ccc2cccc(NC(=O)C(F)(F)F)c2n1` the inhibition was 9.3% (inactive).
With `Cc1cc(N2CCN(C)CC2)nc2ccc(NC(=S)NCCN3CCc4ccccc4C3)cc12` the inhibition was -3.7% (inactive).
`COc1ccc(N2CC(NC(=O)NC(C)(C)C)CC2=O)cc1` (stereo unspecified) was tested, and the inhibition was 53.9% (active).
`COc1ccccc1NC(=O)c1ccc(-c2ccc(Br)cc2)o1` was tested, and the inhibition was 7.4% (inactive).
With `CC1(C(=O)O)Sc2[nH]c(=O)sc2C2c3ccccc3OC(=O)C21` (stereo unspecified) the inhibition was 14.1% (inactive).
`CSc1ccccc1NC(=O)CN(C)CC(=O)Nc1ccccc1F` was tested, and the inhibition was -13.9% (inactive).
In the case of `CCOc1cc(N2CCOCC2)c(OCC)cc1NC(=O)c1ccc(S(C)(=O)=O)cc1`, the inhibition is reported as 54.7% (active).
`COc1ccc(N2CSC3=C(C#N)C(c4ccc(OC)c(OC)c4)CC(=O)N3C2)c(OC)c1` (stereo unspecified) was tested, and the inhibition was -8.6% (inactive).
For `C[n+]1ccc(/C=C/c2ccccc2O)c2ccccc21`, the inhibition was 12.7% (inactive).
For `O=C(c1cc(-c2ccco2)on1)N1CCN(c2ccccc2)CC1`, the inhibition was 53.3% (active).
In the case of `CCN1C2=C(C(=O)CCC2)C(c2ccc(O)cc2)C2=C1CCCC2=O`, the inhibition is reported as -9.2% (inactive).
For `COc1ccc(CCN2C(=O)CC(NCc3ccc4c(c3)OCO4)C2=O)cc1OC` (stereo unspecified), the inhibition was 51% (active).
In the case of `O=C(N=Nc1c(O)[nH]c2ccccc12)c1cc(NS(=O)(=O)c2cccs2)cc(NS(=O)(=O)c2cccs2)c1`, the inhibition is reported as -0.7% (inactive).
`Oc1ccc(N=Nc2c(O)ccc3ccccc23)cc1` was tested, and the inhibition was 20.8% (inactive).
For `CCC(C)(C(=O)NC1CCCCC1)N(C(=O)C1CCC(=O)N1)c1ccc(C)cc1` (stereo unspecified), the inhibition was -0.7% (inactive).
For `Cc1ccccc1CSCCC(=O)NCCc1ccccc1`, the inhibition was -6.4% (inactive).
`C[C@@H]1NC(=O)[C@H](CCCN=C(N)N)NC(=O)c2cc([N+](=O)[O-])cc(I)c2OCC[C@@H](C(N)=O)NC1=O` was tested, and the inhibition was -20.7% (inactive).
For `O=C(COc1cccc2cccnc12)NCC(F)(F)F`, the inhibition was 56.1% (active).
With `CCOc1ccc(C(=O)N[C@H](C(=O)Nc2cccc(S(=O)(=O)N3CCCCC3)c2)C(C)C)cc1` the inhibition was 57.6% (active).
With `CN(Cc1cccnc1)C(=O)CC1C(=O)NCCN1Cc1ccc(-c2ccccc2)cc1` (stereo unspecified) the inhibition was 8.9% (inactive).
In the case of `O=C(C[n+]1ccccc1)N/N=C/c1cccs1`, the inhibition is reported as -14% (inactive).
In the case of `O=C(Cc1ccc(Cl)c(Cl)c1)Nc1cccc2ncccc12`, the inhibition is reported as 8.6% (inactive).
In the case of `O=C1NC(c2ccc(-c3ccccc3[N+](=O)[O-])o2)C(C(=O)c2ccccc2)C(O)(C(F)(F)F)N1` (stereo unspecified), the inhibition is reported as 50.5% (active).
In the case of `COc1ccc(N=Cc2cccc(C)c2O)cc1Cl`, the inhibition is reported as 7.9% (inactive).
For `O=C(CCCSc1nc2ccccc2s1)NC1=NCCS1`, the inhibition was 1.7% (inactive).
In the case of `Cc1ccc(S(=O)(=O)N2CCOCC2)cc1NC(=O)CN1CCN(c2ccc(O)cc2)CC1`, the inhibition is reported as 53.9% (active).
In the case of `N#Cc1ccccc1S(=O)(=O)N1CCN(CC(O)c2ccccc2)CC1` (stereo unspecified), the inhibition is reported as -12.7% (inactive).
`Oc1ccc2ccccc2c1C=Nc1ccccc1-c1nc2ccccc2[nH]1` was tested, and the inhibition was 22.9% (inactive).
`COc1ccc2c(c1)C(C1C(=O)CCCC1=O)c1ccccc1O2` (stereo unspecified) was tested, and the inhibition was 2.9% (inactive).
In the case of `CC1CCC(C(C)C)C(OP(=O)(c2ccc(N(C)C)cc2)C(O)c2cccnc2)C1` (stereo unspecified), the inhibition is reported as -4.5% (inactive).
`COc1cc(/C(C)=N/Nc2ccc(C(=O)O)cc2)cc(OC)c1OC` was tested, and the inhibition was -109% (inactive).
In the case of `Cc1ccc(-c2csc(NC(=O)COc3ccc(N(C)S(=O)(=O)c4ccc(C)cc4)cc3)n2)cc1`, the inhibition is reported as 8.1% (inactive).
In the case of `Cc1[nH]c2ccccc2c1/C=N/n1cnnc1`, the inhibition is reported as -4.2% (inactive).
For `CSc1nsc(/C=C/Nc2ccc(F)cc2F)c1C#N`, the inhibition was 21.4% (inactive).
`Cc1cccc(N=C2NC(=O)c3cc([N+](=O)[O-])ccc32)c1` was tested, and the inhibition was 0.2% (inactive).
With `C=CCNc1nc(N2CCOCC2)c(C#N)c2c1CN(C)CC2` the inhibition was 37.3% (inactive).
`O=C(O)c1ccc(NS(=O)(=O)c2ccc3c(c2)C(=O)c2ccccc2C3=O)cc1` was tested, and the inhibition was 2.7% (inactive).
In the case of `COc1ccc2[nH]c3c(=O)n(Cc4ccc(C(=O)NCC5CCCO5)cc4)c(=S)[nH]c3c2c1` (stereo unspecified), the inhibition is reported as 3.5% (inactive).
With `COc1ccc(-c2nnn(CC(=O)N(Cc3ccccc3Cl)C(C(=O)NCC3CCCO3)c3ccco3)n2)cc1OC` (stereo unspecified) the inhibition was 23.8% (inactive).
With `CCN1C(=O)C(C)S/C1=N\S(=O)(=O)c1ccc(Cl)s1` (stereo unspecified) the inhibition was -0.5% (inactive).
With `CCOC(=O)c1sc2nc(CC(=O)OC)nc(N(C)CCc3ccccn3)c2c1C` the inhibition was -1.1% (inactive).
In the case of `CCc1ccc(NC(=O)CC2C(=O)Nc3c2c(=O)n(C)c(=O)n3C)cc1` (stereo unspecified), the inhibition is reported as 2.9% (inactive).
`CC(=O)Nc1cc(C(=O)N2CCCC2)ccc1S(=O)(=O)c1ccc(Cl)cc1` was tested, and the inhibition was 2.8% (inactive).
With `CCN1C=CC2=C(C#N)C(N)C(C#N)(C#N)C(c3ccccc3C(F)(F)F)C2C1` (stereo unspecified) the inhibition was 5.1% (inactive).
In the case of `CCOC(=O)c1c(-c2ccccc2)csc1NC(=S)N(CC)CC`, the inhibition is reported as 14.7% (inactive).
With `COc1c(Cl)cc(C(=O)Nc2ccccc2C(=O)O)cc1Cl` the inhibition was 0.7% (inactive).
`Cn1c(SCC(=O)Nc2cccc(Br)c2)nnc1-c1cc2ccccc2o1` was tested, and the inhibition was -14.1% (inactive).
`CC(C)Cc1ccc(/C=C/C(=O)N2CCCCC2)cc1` was tested, and the inhibition was 9.7% (inactive).
For `COc1ccc(CN2CCN(Cc3ccc(C)cc3)C(CCO)C2)cc1OC` (stereo unspecified), the inhibition was -5.7% (inactive).
With `O=C1c2ccccc2C(Nc2ccc3c(c2)OCO3)N1Cc1ccc2c(c1)OCO2` (stereo unspecified) the inhibition was 23.7% (inactive).
`COCCn1c(Cc2ccccc2)nnc1SCC(=O)NC(C)(C)C` was tested, and the inhibition was -1.6% (inactive).
With `NC(=O)NNC1=Nc2cccc3cccc1c23` the inhibition was 8.5% (inactive).
With `O=C(O)[C@H]1CCCC[C@H]1C(=O)Nc1cc([N+](=O)[O-])ccc1F` the inhibition was -7.1% (inactive).
In the case of `CCN(Cc1ccncc1)S(=O)(=O)c1ccc(C(C)=O)cc1`, the inhibition is reported as -13.6% (inactive).
For `Nc1ccccc1N1CCOCC1`, the inhibition was -0.3% (inactive).
In the case of `O=C(O)CCCN1C(=O)/C(=C\c2ccco2)SC1=S`, the inhibition is reported as 60.3% (active).
In the case of `COc1ccc(NCc2cc3cc(OC)ccc3[nH]c2=O)cc1`, the inhibition is reported as 30.7% (inactive).
For `COc1cc(CNc2ccc(N3CCOCC3)cc2)cc(Br)c1OC`, the inhibition was 9.3% (inactive).
With `COc1cc(N=c2ssnc2Cl)cc(OC)c1OC` the inhibition was 47.1% (inactive).
For `CC(C)C(=O)N1c2ccccc2NC2=C(C(=O)CCC2)C1c1ccc(N(C)C)cc1` (stereo unspecified), the inhibition was 60.7% (active).
With `O=C(NCc1ccco1)c1cc2nc(C3CC3)cc(C(F)(F)F)n2n1` the inhibition was 8.5% (inactive).
`CC(C)C(NC(=O)c1ccccc1Cl)C(=O)OCc1nc2scc(-c3ccccc3Cl)c2c(=O)[nH]1` (stereo unspecified) was tested, and the inhibition was -15.4% (inactive).
For `CCOc1cc(NC(=S)Nc2cccc(OC)c2)c(OCC)cc1NC(=O)C(C)C`, the inhibition was 45.4% (inactive).
With `COCc1cc(/C=N\NC(=O)COc2ccc(Cl)cc2)ccc1OC` the inhibition was -2% (inactive).
With `CCOC(=O)N1CCN(c2cc(NCCC(=O)O)c3c4c(onc24)-c2ccccc2C3=O)CC1` the inhibition was -2.8% (inactive).
With `COc1cccc(C(=O)Nc2ccc(S(=O)(=O)Nc3onc(C)c3C)cc2)c1` the inhibition was -1.9% (inactive).
With `Cc1ccc(OCC(=O)Nc2nnc(C3CCCO3)s2)c(Br)c1` (stereo unspecified) the inhibition was 5.8% (inactive).
In the case of `Cc1cc(-c2ccccc2)nc(N(C)C)c1S(C)(=O)=O`, the inhibition is reported as 2% (inactive).
For `COc1cc(O)c(C(C)=O)cc1OC`, the inhibition was -17% (inactive).
`CC1=CC(=O)c2ccccc2C1=O` was tested, and the inhibition was -13.3% (inactive).
For `CCN(CC)c1ccc(N2C(=O)c3ccccc3C2=O)cc1`, the inhibition was 4.2% (inactive).
In the case of `O=C(Cc1c(Cl)cccc1Cl)NC1=NCCS1`, the inhibition is reported as -5.2% (inactive).
For `N#CC1=C(N)SC2(CCCCC2)SC1c1ccccc1` (stereo unspecified), the inhibition was -5.5% (inactive).
With `CCOC(=O)c1c(C)c(C(=O)NCc2cccnc2)c(C)n1CC` the inhibition was 108% (active).
`Cc1cc(N/N=C/c2ccc(O)cc2O)nc(-c2ccccc2O)n1` was tested, and the inhibition was 52.9% (active).
`CCOC(=O)c1ccc(N/C=C2/CCCC(C)C2=O)cc1` (stereo unspecified) was tested, and the inhibition was 8.1% (inactive).

From PubChem BioAssay AID1220 (Sanford-Burnham Center for Chemical Genomics, 2008)
